Experimental findings from the supplement of paper PMC11732987, “Enantioselective OTUD7B fragment discovery through chemoproteomics screening and high-throughput optimisation” (Communications Chemistry, 2025) are described below.

Common to all, as to assay: log2 ratio of Biotin-Ahx-Ub-VS probe labelling (fragment/DMSO); higher = less target engagement (more negative = stronger competition), active = hit call of the paper (q ≤ 0.05, log2 ratio ≤ -1)
Conditions in all cases: compound concentration: 200 uM; treatment time: 3 h

For one experiment, the target named is T1, OTUD6B (UniProt Q8N6M0).
T1 sequence (whole entry): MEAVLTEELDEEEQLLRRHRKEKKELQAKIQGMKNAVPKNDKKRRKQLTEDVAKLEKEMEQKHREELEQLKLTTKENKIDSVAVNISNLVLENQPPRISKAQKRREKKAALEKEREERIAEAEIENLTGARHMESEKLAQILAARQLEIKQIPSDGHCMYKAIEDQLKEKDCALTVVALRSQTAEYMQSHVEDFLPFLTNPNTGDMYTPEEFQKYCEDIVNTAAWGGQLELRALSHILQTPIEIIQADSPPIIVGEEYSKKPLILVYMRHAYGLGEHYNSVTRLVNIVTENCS
Put shortly: (§1)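 Labelled DUBs were enriched with NeutrAvidin, digested with LysC and trypsin, and run by diaPASEF LC-MS/MS. The labelling used Biotin-Ahx-Ub-VS at 0.5 µM final for 1 h on HEK293T lysate (495 µg per sample) previously treated in triplicate with fragment at 200 µM or vehicle for 3 h. Values are average log2 fragment/vehicle ratios by unpaired t-test on global-median-normalised Spectronaut quantities of proteins with ≥2 unique peptides.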

The target of another experiment is T2, OTUD7B (UniProt Q6GQQ9).
T2 sequence (whole entry): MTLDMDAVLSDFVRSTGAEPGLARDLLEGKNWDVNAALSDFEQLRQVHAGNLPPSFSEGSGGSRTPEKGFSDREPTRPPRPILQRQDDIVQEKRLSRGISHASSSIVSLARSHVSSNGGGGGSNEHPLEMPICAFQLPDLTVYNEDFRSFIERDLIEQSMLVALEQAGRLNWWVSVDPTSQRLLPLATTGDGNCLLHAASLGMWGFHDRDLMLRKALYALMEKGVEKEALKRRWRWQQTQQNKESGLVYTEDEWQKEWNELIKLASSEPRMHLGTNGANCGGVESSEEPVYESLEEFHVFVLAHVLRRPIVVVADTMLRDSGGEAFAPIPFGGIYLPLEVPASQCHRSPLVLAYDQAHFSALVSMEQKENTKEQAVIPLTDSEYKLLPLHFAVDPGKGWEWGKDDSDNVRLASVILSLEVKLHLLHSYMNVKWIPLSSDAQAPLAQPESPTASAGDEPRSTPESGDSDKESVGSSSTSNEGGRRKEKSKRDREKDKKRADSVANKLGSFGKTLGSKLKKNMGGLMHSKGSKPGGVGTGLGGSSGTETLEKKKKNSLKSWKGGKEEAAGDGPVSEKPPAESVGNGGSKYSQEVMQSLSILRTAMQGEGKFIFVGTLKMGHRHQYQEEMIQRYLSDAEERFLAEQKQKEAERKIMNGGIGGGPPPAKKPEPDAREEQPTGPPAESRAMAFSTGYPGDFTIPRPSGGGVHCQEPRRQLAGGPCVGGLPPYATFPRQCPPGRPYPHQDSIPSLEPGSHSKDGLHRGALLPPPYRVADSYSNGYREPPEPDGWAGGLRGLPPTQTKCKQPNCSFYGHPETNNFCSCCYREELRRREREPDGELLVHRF
In short, it runs like this: as §1

For another experiment, the target named is PRPF8 (UniProt Q6P2Q9). In short, it runs like this: as §1
A further experiment deals with T3, PSMD7 (UniProt P51665).
T3 sequence (whole entry): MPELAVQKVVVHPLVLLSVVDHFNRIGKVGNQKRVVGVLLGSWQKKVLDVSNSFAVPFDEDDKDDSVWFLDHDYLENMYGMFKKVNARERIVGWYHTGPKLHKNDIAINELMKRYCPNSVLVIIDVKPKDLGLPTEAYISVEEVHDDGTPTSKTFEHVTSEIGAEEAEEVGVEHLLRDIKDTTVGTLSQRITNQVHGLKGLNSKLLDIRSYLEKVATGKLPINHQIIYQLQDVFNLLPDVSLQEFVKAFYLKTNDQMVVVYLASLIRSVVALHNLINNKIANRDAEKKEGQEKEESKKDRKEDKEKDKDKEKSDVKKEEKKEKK
Put shortly: as §1

For the next experiment, the target named is UCHL1 (UniProt P09936). Put shortly:
as §1

In a further experiment the target is T4, UCHL3 (UniProt P15374).
T4 sequence (whole entry): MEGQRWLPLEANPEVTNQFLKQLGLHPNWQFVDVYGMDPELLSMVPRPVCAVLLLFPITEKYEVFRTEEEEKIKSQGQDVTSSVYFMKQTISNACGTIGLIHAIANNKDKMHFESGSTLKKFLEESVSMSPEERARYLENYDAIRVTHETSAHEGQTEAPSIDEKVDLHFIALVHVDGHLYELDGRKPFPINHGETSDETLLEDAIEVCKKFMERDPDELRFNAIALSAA
Put shortly:
as §1

The target of the next experiment is T5, UCHL5 (UniProt Q9Y5K5).
T5 sequence (whole entry): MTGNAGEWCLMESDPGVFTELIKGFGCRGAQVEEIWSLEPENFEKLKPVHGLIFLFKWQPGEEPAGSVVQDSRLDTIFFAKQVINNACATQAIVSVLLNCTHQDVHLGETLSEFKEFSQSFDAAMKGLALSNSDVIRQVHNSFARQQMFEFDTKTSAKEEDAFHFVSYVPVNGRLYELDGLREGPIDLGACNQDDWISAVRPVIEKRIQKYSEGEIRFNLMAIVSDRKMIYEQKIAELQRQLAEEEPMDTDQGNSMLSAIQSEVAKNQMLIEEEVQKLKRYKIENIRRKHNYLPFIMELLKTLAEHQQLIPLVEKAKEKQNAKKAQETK
In short, it runs like this: as §1

A further experiment has as its target USP10 (UniProt Q14694). Put shortly: as §1
A further experiment addresses T6, USP15 (UniProt Q9Y4E8).
T6 sequence (whole entry): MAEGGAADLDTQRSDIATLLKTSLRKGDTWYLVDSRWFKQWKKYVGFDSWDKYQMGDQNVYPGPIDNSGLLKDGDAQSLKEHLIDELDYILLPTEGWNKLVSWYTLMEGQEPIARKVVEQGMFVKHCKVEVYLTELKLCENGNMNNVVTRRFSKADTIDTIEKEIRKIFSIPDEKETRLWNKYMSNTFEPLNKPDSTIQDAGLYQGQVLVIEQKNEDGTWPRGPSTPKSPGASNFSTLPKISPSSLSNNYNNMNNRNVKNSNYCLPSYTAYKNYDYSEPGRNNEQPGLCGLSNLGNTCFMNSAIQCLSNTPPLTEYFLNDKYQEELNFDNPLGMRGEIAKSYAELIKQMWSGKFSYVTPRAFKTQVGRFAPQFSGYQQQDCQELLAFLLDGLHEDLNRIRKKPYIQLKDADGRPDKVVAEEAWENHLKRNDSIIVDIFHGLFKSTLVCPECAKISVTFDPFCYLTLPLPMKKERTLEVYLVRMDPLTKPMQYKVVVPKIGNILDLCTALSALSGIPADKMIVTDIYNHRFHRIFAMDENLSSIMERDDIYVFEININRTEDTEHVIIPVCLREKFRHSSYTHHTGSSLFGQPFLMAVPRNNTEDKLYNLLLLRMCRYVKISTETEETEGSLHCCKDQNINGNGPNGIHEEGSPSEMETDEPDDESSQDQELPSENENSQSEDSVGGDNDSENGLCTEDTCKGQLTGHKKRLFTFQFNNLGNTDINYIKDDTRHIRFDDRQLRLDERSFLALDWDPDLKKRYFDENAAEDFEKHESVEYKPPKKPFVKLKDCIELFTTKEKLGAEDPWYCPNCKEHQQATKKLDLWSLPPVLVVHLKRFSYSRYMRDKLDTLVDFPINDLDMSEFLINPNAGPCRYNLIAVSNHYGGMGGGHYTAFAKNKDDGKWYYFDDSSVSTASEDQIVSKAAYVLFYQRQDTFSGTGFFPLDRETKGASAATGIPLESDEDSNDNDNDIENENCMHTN
Put shortly: as §1

Unmarked numbers belong to inactive results.

Chain of USP10 (Q14694 whole entry): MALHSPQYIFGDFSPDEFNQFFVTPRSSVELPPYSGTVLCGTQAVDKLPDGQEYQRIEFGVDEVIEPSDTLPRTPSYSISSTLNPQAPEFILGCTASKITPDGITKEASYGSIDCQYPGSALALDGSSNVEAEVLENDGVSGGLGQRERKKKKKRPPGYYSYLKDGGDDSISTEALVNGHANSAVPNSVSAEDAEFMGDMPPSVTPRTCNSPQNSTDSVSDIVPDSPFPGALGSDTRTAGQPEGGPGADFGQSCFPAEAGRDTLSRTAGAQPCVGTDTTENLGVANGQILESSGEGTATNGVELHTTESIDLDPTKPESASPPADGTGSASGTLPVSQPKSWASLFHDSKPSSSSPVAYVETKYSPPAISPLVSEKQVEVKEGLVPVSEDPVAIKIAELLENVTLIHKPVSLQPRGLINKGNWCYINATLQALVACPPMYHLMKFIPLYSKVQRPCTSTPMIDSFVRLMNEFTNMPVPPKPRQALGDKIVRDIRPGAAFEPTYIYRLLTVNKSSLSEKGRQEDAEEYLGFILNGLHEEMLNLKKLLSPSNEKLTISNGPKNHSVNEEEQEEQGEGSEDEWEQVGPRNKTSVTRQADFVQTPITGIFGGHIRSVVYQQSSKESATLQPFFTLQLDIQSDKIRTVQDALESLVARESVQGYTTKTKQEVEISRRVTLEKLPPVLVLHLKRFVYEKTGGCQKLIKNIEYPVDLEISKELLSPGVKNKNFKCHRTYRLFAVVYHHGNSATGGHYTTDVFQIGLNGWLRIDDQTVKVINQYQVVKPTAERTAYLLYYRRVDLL
Chain of UCHL1 (P09936 whole entry, looked up): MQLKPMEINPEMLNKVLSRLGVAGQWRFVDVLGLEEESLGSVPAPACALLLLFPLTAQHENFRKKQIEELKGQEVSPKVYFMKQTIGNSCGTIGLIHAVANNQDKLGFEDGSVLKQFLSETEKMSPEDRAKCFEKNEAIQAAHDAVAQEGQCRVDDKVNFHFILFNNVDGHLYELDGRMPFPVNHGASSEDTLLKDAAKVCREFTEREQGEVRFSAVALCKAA

Consider `COCC1C=CCCN1C(=O)CCl` (centres undefined), for which the “log2 ratio of Biotin-Ahx-Ub-VS probe labelling” value with OTUD6B was -0.121; with OTUD7B, -0.466; with PRPF8, -0.181; with PSMD7, -0.134; with UCHL1, -1.94 (active); in the experiment with UCHL3 it was -0.0426. Moreover, the “log2 ratio of Biotin-Ahx-Ub-VS probe labelling” value with UCHL5 was -0.167; in the experiment with USP10, -0.0693; with USP15, -0.145.
